In ChEMBL document CHEMBL1961873, “Compounds: GSK PKIS; Assays: Nanosyn kinase panel” (2012) one finds inhibition data, which are given here for seven molecules.

What is called inhibition is the relative decrease from the control value, in per cent.

The target in assay [1] is Calcium/calmodulin-dependent protein kinase type II subunit alpha (Homo sapiens) (UniProt Q9UQM7). Particulars: at 1 µM.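 Also: reported value is a mean percent inhibition of CAMK2A.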
In assay [2] the target is Calcium/calmodulin-dependent protein kinase type II subunit delta (Homo sapiens) (UniProt Q13557). Particulars: at 0.1 µM.
Chain of Calcium/calmodulin-dependent protein kinase type II subunit delta (Homo sapiens) (Q13557 whole entry): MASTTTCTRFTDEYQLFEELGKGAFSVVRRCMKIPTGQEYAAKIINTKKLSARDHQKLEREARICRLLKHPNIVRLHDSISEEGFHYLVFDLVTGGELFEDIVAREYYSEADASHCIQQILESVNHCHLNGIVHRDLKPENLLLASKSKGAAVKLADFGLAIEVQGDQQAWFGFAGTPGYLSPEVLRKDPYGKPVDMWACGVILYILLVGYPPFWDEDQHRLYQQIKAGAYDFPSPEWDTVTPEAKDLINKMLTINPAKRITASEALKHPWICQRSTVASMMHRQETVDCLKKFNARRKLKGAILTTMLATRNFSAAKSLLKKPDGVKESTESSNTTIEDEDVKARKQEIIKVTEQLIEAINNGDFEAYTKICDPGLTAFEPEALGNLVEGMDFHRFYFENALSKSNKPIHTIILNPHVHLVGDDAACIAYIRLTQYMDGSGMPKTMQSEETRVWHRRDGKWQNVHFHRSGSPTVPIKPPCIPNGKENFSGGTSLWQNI
The target is the same in assay [3]. Particulars: at 1 µM.
Assay [4] concerns the target T1, Calcium/calmodulin-dependent protein kinase type IV (Homo sapiens) (UniProt Q16566).
T1 sequence (whole entry): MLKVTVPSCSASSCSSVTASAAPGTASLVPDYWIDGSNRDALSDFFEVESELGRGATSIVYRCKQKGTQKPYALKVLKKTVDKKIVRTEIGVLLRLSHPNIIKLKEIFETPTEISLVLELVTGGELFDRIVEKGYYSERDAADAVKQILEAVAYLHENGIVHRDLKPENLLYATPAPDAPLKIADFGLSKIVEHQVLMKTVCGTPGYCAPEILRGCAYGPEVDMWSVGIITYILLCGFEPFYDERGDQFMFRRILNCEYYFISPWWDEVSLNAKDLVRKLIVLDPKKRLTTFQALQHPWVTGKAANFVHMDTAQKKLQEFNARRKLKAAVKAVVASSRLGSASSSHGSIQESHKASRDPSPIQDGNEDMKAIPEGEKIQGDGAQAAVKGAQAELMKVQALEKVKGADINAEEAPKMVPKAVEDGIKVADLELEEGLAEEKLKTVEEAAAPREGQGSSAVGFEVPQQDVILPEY
As to conditions: at 0.1 µM.

Assay [5] concerns the target T1, Calcium/calmodulin-dependent protein kinase type IV (Homo sapiens). Particulars: at 1 µM.
Assay [6] concerns the target T2, Serine/threonine-protein kinase Chk1 (Homo sapiens) (UniProt O14757).
T2 sequence (whole entry): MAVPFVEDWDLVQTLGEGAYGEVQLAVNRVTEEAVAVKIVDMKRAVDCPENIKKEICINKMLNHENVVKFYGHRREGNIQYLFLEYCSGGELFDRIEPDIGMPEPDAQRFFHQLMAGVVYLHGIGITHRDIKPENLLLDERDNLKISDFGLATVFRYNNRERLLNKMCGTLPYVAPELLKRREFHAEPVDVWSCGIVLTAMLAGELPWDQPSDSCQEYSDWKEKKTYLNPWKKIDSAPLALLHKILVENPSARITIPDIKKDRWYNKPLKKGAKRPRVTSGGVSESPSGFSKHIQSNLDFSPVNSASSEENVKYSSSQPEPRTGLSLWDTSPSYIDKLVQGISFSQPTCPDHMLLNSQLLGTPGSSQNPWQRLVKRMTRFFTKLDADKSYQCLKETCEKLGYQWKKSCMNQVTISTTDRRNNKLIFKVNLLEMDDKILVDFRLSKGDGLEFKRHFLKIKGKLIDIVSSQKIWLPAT
As to conditions: at 0.1 µM.

Assay [7] addresses T2, Serine/threonine-protein kinase Chk1 (Homo sapiens). As to conditions: at 1 µM.
Assay [8] deals with Serine/threonine-protein kinase Chk2 (Homo sapiens) (UniProt O96017). Particulars: at 0.1 µM.
Chain of Serine/threonine-protein kinase Chk2 (Homo sapiens) (O96017 whole entry): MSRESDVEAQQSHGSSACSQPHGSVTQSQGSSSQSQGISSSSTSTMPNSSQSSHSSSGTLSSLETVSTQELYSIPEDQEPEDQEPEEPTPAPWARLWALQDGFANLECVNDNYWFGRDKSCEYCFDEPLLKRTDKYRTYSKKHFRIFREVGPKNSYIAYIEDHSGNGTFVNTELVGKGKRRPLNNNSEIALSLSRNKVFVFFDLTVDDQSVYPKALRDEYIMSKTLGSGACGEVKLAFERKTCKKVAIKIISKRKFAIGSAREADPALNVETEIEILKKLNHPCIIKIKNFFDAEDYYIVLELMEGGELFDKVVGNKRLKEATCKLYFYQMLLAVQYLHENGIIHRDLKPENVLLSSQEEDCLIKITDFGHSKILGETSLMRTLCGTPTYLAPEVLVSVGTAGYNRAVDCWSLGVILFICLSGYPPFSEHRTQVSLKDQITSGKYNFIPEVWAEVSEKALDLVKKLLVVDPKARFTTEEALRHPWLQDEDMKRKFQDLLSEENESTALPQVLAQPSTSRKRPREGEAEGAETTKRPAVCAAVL
For assay [9] the target is unchanged. Particulars: at 1 µM.
The target in assay [10] is Death-associated protein kinase 1 (Homo sapiens) (UniProt P53355). As to conditions: at 0.1 µM.
Chain of Death-associated protein kinase 1 (Homo sapiens) (P53355 whole entry, looked up): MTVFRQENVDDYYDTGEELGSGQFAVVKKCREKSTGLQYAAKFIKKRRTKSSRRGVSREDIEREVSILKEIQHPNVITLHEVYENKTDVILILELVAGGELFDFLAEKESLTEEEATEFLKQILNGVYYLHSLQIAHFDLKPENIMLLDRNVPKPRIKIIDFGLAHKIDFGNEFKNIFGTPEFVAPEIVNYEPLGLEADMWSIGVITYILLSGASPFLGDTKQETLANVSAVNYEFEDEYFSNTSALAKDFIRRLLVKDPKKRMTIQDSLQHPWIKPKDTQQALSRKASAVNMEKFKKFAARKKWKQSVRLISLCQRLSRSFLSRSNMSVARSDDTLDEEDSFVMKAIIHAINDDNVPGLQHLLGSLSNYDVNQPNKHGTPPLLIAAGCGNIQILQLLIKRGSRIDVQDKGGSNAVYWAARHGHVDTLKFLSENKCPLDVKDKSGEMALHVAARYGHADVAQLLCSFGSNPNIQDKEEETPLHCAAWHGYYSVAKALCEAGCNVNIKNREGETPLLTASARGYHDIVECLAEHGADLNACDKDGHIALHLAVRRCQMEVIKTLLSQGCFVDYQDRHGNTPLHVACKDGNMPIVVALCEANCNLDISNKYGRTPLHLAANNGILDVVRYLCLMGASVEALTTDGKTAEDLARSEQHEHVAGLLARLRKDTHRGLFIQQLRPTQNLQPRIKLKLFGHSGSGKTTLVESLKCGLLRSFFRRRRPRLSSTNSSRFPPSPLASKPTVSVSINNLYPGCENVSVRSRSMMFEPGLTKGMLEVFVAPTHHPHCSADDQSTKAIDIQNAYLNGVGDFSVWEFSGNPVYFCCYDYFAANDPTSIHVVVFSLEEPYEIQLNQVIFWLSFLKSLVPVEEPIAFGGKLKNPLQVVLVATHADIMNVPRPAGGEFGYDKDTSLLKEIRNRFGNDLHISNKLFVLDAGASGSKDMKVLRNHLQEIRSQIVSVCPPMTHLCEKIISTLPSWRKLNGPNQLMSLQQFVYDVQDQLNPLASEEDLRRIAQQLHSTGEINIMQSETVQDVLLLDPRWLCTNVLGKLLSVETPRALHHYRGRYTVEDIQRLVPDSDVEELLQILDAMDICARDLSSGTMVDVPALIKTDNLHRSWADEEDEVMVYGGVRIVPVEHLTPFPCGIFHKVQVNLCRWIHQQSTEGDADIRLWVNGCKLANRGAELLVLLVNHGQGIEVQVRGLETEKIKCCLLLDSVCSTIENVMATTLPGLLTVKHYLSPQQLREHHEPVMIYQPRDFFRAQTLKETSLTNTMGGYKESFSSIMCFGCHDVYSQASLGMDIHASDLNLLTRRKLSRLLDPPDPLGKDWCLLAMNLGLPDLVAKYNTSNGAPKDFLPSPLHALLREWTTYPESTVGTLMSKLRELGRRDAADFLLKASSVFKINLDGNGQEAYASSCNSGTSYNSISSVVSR
Assay [11] has the same target. Particulars: at 1 µM.
Assay [12] has as its target T3, Serine/threonine-protein kinase DCLK2 (Homo sapiens) (UniProt Q8N568).
T3 sequence (whole entry): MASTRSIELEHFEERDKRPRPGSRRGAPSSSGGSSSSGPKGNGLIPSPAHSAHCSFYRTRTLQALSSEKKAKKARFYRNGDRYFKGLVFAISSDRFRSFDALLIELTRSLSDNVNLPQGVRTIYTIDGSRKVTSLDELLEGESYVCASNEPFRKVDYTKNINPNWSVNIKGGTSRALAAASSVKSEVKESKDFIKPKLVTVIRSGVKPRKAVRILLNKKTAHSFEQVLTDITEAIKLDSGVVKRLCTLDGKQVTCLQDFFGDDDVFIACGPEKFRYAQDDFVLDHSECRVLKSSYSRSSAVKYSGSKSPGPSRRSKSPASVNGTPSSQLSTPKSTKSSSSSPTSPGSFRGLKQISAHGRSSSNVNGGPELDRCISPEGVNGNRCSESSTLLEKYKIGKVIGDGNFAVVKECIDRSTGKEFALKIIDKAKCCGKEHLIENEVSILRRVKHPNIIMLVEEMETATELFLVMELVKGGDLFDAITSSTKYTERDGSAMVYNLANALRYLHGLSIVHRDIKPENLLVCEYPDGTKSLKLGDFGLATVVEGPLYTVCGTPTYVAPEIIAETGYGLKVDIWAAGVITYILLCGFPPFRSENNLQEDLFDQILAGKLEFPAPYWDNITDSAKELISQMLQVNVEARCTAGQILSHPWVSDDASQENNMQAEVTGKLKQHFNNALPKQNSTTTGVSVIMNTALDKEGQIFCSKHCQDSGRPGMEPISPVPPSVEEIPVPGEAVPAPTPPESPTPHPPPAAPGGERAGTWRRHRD
As to conditions: at 0.1 µM.

The target in assay [13] is T3, Serine/threonine-protein kinase DCLK2 (Homo sapiens). As to conditions: at 1 µM.
In assay [14] the target is MAP kinase-activated protein kinase 2 (Homo sapiens) (UniProt P49137). Particulars: at 0.1 µM.
Chain of MAP kinase-activated protein kinase 2 (Homo sapiens) (P49137 whole entry, looked up): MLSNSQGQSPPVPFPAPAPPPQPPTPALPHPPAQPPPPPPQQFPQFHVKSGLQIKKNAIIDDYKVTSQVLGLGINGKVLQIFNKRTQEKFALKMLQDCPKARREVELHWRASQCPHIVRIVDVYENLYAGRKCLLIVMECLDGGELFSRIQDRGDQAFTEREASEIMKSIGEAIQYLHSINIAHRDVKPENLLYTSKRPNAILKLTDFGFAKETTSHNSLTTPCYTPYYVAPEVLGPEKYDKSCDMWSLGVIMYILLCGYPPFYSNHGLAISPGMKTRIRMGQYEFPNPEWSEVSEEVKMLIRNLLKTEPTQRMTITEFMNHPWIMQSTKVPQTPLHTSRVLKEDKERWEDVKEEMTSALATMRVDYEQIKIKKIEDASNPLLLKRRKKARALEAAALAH
Assay [15] has the same target. As to conditions: at 1 µM.
Assay [16] addresses MAP kinase-activated protein kinase 3 (Homo sapiens) (UniProt Q16644). Particulars: at 0.1 µM.
Assay [17] has the same target. As to conditions: at 1 µM.
For assay [18], the target named is Serine/threonine-protein kinase MARK1 (Homo sapiens) (UniProt Q9P0L2). Particulars: at 0.1 µM.
Assay [19] has the same target. As to conditions: at 1 µM.
The target of assay [20] is MAP/microtubule affinity-regulating kinase 3 (Homo sapiens) (UniProt P27448). As to conditions: at 0.1 µM.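 Also: mean percent inhibition of MARK3 kinase activity, measured within the GSK PKIS screening panel.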
Chain of MAP/microtubule affinity-regulating kinase 3 (Homo sapiens) (P27448 whole entry, looked up): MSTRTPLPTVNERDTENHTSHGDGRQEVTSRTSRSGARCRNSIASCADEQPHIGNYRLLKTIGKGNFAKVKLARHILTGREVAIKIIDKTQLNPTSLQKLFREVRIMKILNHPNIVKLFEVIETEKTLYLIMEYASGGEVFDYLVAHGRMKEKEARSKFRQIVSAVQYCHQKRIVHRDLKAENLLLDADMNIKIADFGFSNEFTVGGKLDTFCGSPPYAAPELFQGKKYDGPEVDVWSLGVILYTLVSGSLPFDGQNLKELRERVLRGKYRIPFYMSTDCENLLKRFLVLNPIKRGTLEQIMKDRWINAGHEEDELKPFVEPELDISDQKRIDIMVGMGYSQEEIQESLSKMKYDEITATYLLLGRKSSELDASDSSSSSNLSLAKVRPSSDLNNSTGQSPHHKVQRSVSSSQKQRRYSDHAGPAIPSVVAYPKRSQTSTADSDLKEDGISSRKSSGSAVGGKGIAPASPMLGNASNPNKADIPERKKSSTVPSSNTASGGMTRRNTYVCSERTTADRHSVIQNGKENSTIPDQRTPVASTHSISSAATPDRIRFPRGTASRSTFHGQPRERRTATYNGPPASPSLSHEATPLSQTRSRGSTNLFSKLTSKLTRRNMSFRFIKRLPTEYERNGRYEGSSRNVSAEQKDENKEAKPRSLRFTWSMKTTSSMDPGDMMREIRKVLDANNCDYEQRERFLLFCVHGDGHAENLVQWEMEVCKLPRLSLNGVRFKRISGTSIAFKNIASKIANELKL

Chain of MAP kinase-activated protein kinase 3 (Homo sapiens) (Q16644 whole entry, looked up): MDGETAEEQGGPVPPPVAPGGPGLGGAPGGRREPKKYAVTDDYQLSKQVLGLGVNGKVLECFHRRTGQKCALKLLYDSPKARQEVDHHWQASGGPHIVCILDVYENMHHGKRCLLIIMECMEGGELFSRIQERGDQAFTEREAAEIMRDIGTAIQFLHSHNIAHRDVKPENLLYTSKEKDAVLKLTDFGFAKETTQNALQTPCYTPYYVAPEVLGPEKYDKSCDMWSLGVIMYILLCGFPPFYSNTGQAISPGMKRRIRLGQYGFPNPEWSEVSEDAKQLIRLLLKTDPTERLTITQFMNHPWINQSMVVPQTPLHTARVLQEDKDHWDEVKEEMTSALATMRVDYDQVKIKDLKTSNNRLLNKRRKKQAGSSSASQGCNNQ
Chain of Calcium/calmodulin-dependent protein kinase type II subunit alpha (Homo sapiens) (Q9UQM7 whole entry): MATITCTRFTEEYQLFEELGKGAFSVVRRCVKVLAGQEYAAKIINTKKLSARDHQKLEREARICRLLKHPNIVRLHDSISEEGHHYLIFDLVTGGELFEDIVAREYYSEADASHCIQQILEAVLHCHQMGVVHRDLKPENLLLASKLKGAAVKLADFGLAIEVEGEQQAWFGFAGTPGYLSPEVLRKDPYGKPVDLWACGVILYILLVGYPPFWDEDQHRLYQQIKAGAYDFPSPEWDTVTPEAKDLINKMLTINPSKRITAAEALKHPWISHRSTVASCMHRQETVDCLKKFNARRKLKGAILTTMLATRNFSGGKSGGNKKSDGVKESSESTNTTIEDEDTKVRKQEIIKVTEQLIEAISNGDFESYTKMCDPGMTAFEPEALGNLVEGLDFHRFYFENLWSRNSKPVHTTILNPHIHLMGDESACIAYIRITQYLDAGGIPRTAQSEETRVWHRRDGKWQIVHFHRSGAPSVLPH

In the case of `Cc1nc(-c2ccccc2)n2nc(NCCCN3CCOCC3)ncc12`, the inhibition in [1] worked out at 3.41%; in assay [2], 2.22%; in assay [3], 3.36%; in [4], 0.88%; in assay [5], 2.05%; in assay [6] it was 1.78%. The inhibition in assay [7] is 3.88%; in [8], 2.24%; in assay [9], 4.72%; in assay [10], 3.5%; in [11] it was 1.62%; in assay [12], -0.46%. Besides, the inhibition came out at 1.45% in assay [13]; 1.25% in [14]; 2.01% in assay [15]; 1.51% in assay [16]; 1.12% in assay [17]; 0.92% in assay [18]. For the same molecule, the inhibition stood at 3% in [19] and 0.93% in [20].

Take `Oc1cccc(-c2nc(-c3ccccc3)[nH]c2-c2ccncc2)c1`: the inhibition in assay [1] was found to be 3.17%; in assay [2], 3.67%; in [3], 3.45%; in [4] it was 2.26%; in assay [5], 0.29%; in assay [6] it was 7.47%. The inhibition in [7] was determined as 6.28%; in [8], 0.91%; in assay [9], 1.68%; in assay [10], 5.76%; in assay [11] it was 6.12%; in assay [12], 2.33%. For the same molecule, the inhibition amounted to 0.39% in assay [13]; 1.62% in assay [14]; 1.79% in [15]; 11.7% in [16]; 25.4% in assay [17]; 1.58% in assay [18]. Besides, the inhibition was 4.27% in assay [19] and 3.78% in assay [20].

On to `COc1cccc(-n2nc(C)c3c(N/N=C(\C)c4ccncc4)ncnc32)c1`, for which the inhibition in assay [1] was -0.32%; in assay [2], 0.75%; in assay [3], 1.55%; in assay [4], -0.54%; in [5] it was 0.81%; in assay [6] it was 0.24%. Further, the inhibition in [7] is 0.57%; in assay [8] it was 0.02%; in [9] it was 0.48%; in [10], 0.32%; in assay [11] it was -0.72%; in assay [12] it was -1%. The inhibition came to 0.33% in [13]; 0.1% in [14]; 0.45% in assay [15]; 0.03% in assay [16]; 0.31% in assay [17]; 0.08% in assay [18]. Besides, the inhibition in assay [19] was 1.32%; in assay [20], -0.48%.

As to `NS(=O)(=O)c1cccc(-c2cc3ccncc3cc2OCc2ccccc2)c1`, the inhibition in [1] is 4.81%; in assay [2], 4.83%; in assay [3] it was 5.07%; in assay [4], 0.13%; in assay [5] it was -0.46%; in assay [6] it was 5.29%. Further, the inhibition in assay [7] amounted to 6.26%; in [8] it was 3.17%; in [9], 5.38%; in assay [10], 6.37%; in [11], 7.29%; in assay [12], 0.9%. Besides, the inhibition stood at 0.91% in assay [13]; 2.83% in [14]; 3.32% in assay [15]; 4.06% in assay [16]; 3.27% in assay [17]; 5.91% in [18]. In addition, the inhibition stood at 9.52% in assay [19] and 5.98% in assay [20].

Turning to `COc1ccc2ncnc(Nc3ccc(OCc4ccccc4)cc3)c2c1`, the inhibition turned out to be 2.13% in [1]; 0.77% in assay [2]; 1.93% in [3]; 0.01% in assay [4]; 0.04% in [5]; 0.93% in assay [6]. In addition, the inhibition is 3.17% in [7]; 1.65% in assay [8]; 14.2% in [9]; 3.34% in assay [10]; 3.26% in assay [11]; -5.53% in assay [12]. Also, the inhibition is -8.44% in assay [13]; 1.42% in assay [14]; -2.28% in assay [15]; 2.72% in assay [16]; 4.71% in assay [17]; 1.85% in [18]. Besides, the figures for the inhibition in [19] and in assay [20] were 3.7% and 1.64%, respectively.

Consider `COC(=O)Nc1nc2cc(Oc3ccc(NC(=O)Nc4cccc(Br)c4)cc3)ccc2[nH]1`, for which the inhibition worked out at 2.07% in assay [1]; 1.97% in assay [2]; 3.53% in assay [3]; 1.41% in [4]; 2.33% in [5]; 2.14% in assay [6]. The inhibition was 2.72% in assay [7]; 1.92% in [8]; 2.2% in [9]; 2.43% in assay [10]; 2.38% in assay [11]; -0.32% in [12]. Also, the inhibition stood at 4.24% in [13]; 1.26% in [14]; 1.19% in assay [15]; 4.95% in assay [16]; 6.43% in assay [17]; 1.41% in [18]. In addition, the inhibition in [19] was 1.86%; in [20], 3.56%.

As to `CCn1c(-c2nonc2N)nc2c(C#CC(C)(C)O)nc(OCCNC)cc21`, the inhibition is 3.51% in assay [1]; 3.94% in assay [2]; 7.7% in [3]; -0.53% in assay [4]; 2.52% in [5]; -0.01% in [6]. Moreover, the inhibition in [7] is 1.87%; in assay [8], 3.74%; in [9] it was 6.21%; in assay [10], 1.77%; in [11], -0.74%; in [12], -0.8%. Besides, the inhibition in assay [13] is -0.85%; in assay [14], 1.85%; in assay [15], 2.88%; in assay [16], 2.43%; in [17] it was 3.56%; in assay [18], 1.55%. The inhibition in assay [19] amounted to 10.3%; in assay [20], 0.62%.
